Several values for one entry are separate records, joined by “and”; a condition that tells them apart may be missing. Equal entries are not always repeated. Inconclusive results are not listed. Entries that show only a call come without a potency. Some compounds were tested as several samples or in several runs, with calls that do not always agree. Activity calls are given as the source filed them. Calls follow the shape of the dose curve; as a rule, active = well fitted inhibition curve with a large enough effect in the signal ratio in the repeat runs, with a control signal flat; inconclusive = weak or mixed curves, or effect the other way; inactive = flat fitted curve, though single readings scatter; the % refers to the signal ratio.
Biological target: D(2) dopamine receptor (Homo sapiens) (UniProt P14416)
Test: Dopamine D2 receptor (DRD2) small molecule antagonists, cell-based qHTS assay (AID 1963595)
How it was run: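 Human DRD2 antagonist qHTS measuring cAMP by HTRF. The cells are exposed to compound for 10 min, then to NKH477 (200 nM) and quinpirole (12 nM) for 30 min at RT, with Ro20-1724 (0.1 mM) present throughout.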
Potency is read from the fitted curve at half-maximal effect.

Sequence of D(2) dopamine receptor (Homo sapiens) (P14416 whole entry, looked up): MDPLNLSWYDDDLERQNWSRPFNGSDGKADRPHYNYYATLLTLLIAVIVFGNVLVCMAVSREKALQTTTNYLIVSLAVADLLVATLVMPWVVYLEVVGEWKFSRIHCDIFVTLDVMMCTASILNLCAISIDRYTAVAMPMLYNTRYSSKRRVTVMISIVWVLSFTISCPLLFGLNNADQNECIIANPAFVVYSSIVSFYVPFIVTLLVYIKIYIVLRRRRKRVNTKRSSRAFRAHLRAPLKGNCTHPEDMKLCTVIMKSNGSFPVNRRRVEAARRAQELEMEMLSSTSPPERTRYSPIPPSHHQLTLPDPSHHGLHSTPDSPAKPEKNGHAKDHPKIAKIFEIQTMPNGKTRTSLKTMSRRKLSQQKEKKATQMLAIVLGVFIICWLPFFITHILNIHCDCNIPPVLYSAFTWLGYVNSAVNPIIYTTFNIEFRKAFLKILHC

Row | SMILES | activity change, negative = inhibition | Potency
1 | COC(=O)c1ccc2cc(C(=O)OC)ccc2c1 | -2.05% [at 18.9 µM] (inactive) | 
2 | O[C@@H]([C@H](O)[C@H](O)CBr)[C@H](O)CBr |  | inactive
3 | NCCNCCN |  | inactive
4 | O=C1OC[C@H](Cc2cccc(O)c2)[C@H]1Cc1cccc(O)c1 |  | inactive
5 | NNc1nncc2ccccc12 |  | inactive and 10.3 µM (active)
6 | N#CCC(=O)O |  | inactive
7 | Cc1ccc(CO)cc1 |  | inactive
8 | CC(Cl)COP(=O)(OCC(C)Cl)OCC(C)Cl (centres undefined) |  | inactive
9 | CCCSSCCC |  | inactive
10 | [K+] |  | inactive
11 | ON=C1CCCCC1 |  | inactive
12 | Cc1ccccc1OCC1CO1 (centres undefined) |  | inactive
13 | CCOCOCC |  | inactive
14 | C=C(C)C(=O)OCCC[Si](Cl)(Cl)Cl |  | inactive
15 | CCCCCCCCOC(=O)CCCCCCCCC(=O)OCCCCCCCC |  | inactive
16 | COC(/C=C(\C)CCC=C(C)C)OC |  | inactive
17 | O=S(=O)(O)C(F)(F)F |  | inactive
18 | Cc1ccccc1OCC(O)CO (centres undefined) |  | inactive
19 | CCOC(=O)O[C@]1(C(=O)OCCl)CC[C@H]2[C@@H]3CCC4=CC(=O)C=C[C@]4(C)[C@H]3[C@@H](O)C[C@@]21C |  | inactive
20 | C=C(C)C(=O)OCCOP(=O)(O)O |  | inactive
21 | CCc1cnc(C(=O)O)c(C(=O)O)c1 |  | inactive
22 | COc1cccc(OC)c1C(=O)O |  | inactive
23 | COC(=O)c1ccccc1C(=O)O |  | inactive
24 | NC(=O)NS(=O)(=O)c1ccc(Cl)cc1 |  | inactive

Row | SMILES | activity change, negative = inhibition | Potency
25 | CC12CCC(C1)C(C)(C)C2O (centres undefined) |  | inactive
26 | CC(C)=CCCC(C)O (centres undefined) |  | inactive
27 | CC(C)(C)CC(C)(C)c1ccc(Nc2ccc(C(C)(C)CC(C)(C)C)cc2)cc1 | -0.278% [at 8.38 µM] (inactive) | 
28 | CCc1c(Br)c(Br)c(Br)c(Br)c1Br |  | inactive
29 | C=CC(=O)OCCCCCC |  | inactive
30 | CC1=CC(=O)[C@H]2C[C@@H]1C2(C)C |  | inactive
31 | OCC1CCC(CO)CC1 (centres undefined) |  | inactive
32 | CCCC/C=C\CCCCCCCCCC=O |  | inactive
33 | CCCCCCOC(=O)C(C)CC (centres undefined) |  | inactive
34 | CO[Si](OC)(OC)c1ccccc1 |  | inactive
35 | Cc1onc(-c2ccccc2)c1C(=O)Cl |  | inactive
36 | O=c1[nH]c(=O)c2ccccc2o1 |  | inactive
37 | CCCCCCCCC(=O)OCC |  | inactive
38 | CCOC(C)(C)C |  | inactive
39 | CCCCOC(=O)C(C)OC(=O)CCC (centres undefined) |  | inactive
40 | CCCCCCCCCCCCI |  | inactive
41 | Cc1cccc(C)c1NC(=O)CN1CCCCCC1 |  | inactive
42 | COc1cc(C(=S)N2CCOCC2)ccc1O |  | inactive
43 | COc1ccc2cc1Oc1cc3c(cc1OC)CC[N+](C)(C)[C@H]3Cc1ccc(cc1)Oc1c(OC)c(OC)cc3c1[C@@H](C2)[N+](C)(C)CC3 |  | inactive
44 | CCN(CC#N)c1cccc(C)c1 |  | inactive
45 | O=C(O)C(=O)Nc1cccc(-c2nn[nH]n2)c1 |  | inactive
46 | C[C@@H]1NC(=O)[C@@H](N)CNC(=O)[C@H](C2CCNC(N)=N2)NC(=O)/C(=C/NC(N)=O)NC(=O)[C@H](CNC(=O)C[C@@H](N)CCCN)NC1=O (some centres undefined) | -5.12% [at 0.348 µM] (inactive) | 
47 | CNc1ccccc1 |  | inactive
48 | FC(F)(F)C(F)(F)C(F)(F)C(F)(F)C(F)(F)C(F)(F)CCI |  | inactive

Row | SMILES | activity change, negative = inhibition | Potency
49 | NC(=O)Nc1ccccc1 |  | inactive
50 | COC(=O)c1cc(Cl)c(NC(C)=O)cc1OC |  | inactive
51 | CO[Si](CCCCl)(OC)OC |  | inactive
52 | Cn1c(=O)c2[nH]c(Br)nc2n(C)c1=O |  | inactive
53 | CCOc1c(N2CCOCC2)cnn(C)c1=O |  | inactive
54 | COC(=O)N[C@H](C(=O)N[C@@H](Cc1ccccc1)[C@@H](O)CN(Cc1ccc(-c2ccccn2)cc1)NC(=O)[C@@H](NC(=O)OC)C(C)(C)C)C(C)(C)C |  | inactive
55 | CC1CC(=O)CC(C)(C)C1 (centres undefined) |  | inactive
56 | CC(=O)NCc1c(I)c(NC(C)=O)c(I)c(C(=O)O)c1I |  | inactive
57 | O=C1C=CC(=O)O1 |  | inactive
58 | C1CCC(SSC2CCCCC2)CC1 |  | inactive
59 | CC(C)(c1ccccc1)c1ccc(Nc2ccc(C(C)(C)c3ccccc3)cc2)cc1 |  | inactive
60 | O=C1c2ccccc2C(=O)C1c1ccc2cc(S(=O)(=O)O)cc(S(=O)(=O)O)c2n1 |  | inactive
61 | CCCOCCO |  | inactive
62 | Cc1ccc2c(ccc3ccccc32)c1 |  | inactive
63 | c1ccc2c(c1)Oc1ccccc1S2 |  | inactive
64 | CCCCC(CC)COC(=O)CCCCCCCC(=O)OCC(CC)CCCC (centres undefined) |  | inactive
65 | O=C(O)Cc1ccc(CCNS(=O)(=O)c2ccc(Cl)cc2)cc1 |  | inactive
66 | FC(F)(F)c1ccccc1Cl |  | inactive
67 | CC(C)(C)c1cc(C(C)(C)C)c(O)c(C(C)(C)C)c1 |  | inactive
68 | Cc1nc(-c2ccc3c(c2)CCN(CCC2CCC(NC(=O)/C=C/c4ccc(F)cc4)CC2)CC3)no1 (centres undefined) |  | inactive
69 | C=CCc1cc(OC)c(O)c(C(=O)NCCO)c1 |  | inactive
70 | N[C@@H](CSSC[C@H](N)C(=O)O)C(=O)O | 5.54% [at 0.348 µM] (inactive) | 
71 | CC1(C)CO[C@@H](CC(=O)O)CN1 |  | inactive
72 | C=CC(=O)NCOCC(C)C |  | inactive

Row | SMILES | activity change, negative = inhibition | Potency
73 | CC(C)(O)C(=O)O |  | inactive
74 | CCc1cccc(CC)c1NC(=O)C(=O)O |  | inactive
75 | CC(C)=CCC/C(C)=C/C(=O)O |  | inactive
76 | CC1=CC(C)C(C=O)CC1 (centres undefined) |  | inactive
77 | Cc1nc2ccccc2s1 |  | inactive
78 | O=C(O)c1ccc(CO)o1 |  | inactive
79 | C=C(C)C(=O)OCCC(C)OC(=O)C(=C)C (centres undefined) |  | inactive
80 | CCCCC(CC)COCCC#N (centres undefined) |  | inactive
81 | O=C(O)c1cccc(C(F)(F)F)c1 |  | inactive
82 | CC(C)C(=O)OCCOc1ccccc1 |  | inactive
83 | C[N+]1([O-])CCOCC1 |  | inactive
84 | CC(CO)Oc1ccccc1 (centres undefined) |  | inactive
85 | O=C1C(c2[nH]c3ccc(S(=O)(=O)O)cc3c2O)=Nc2ccc(S(=O)(=O)O)cc21 |  | inactive
86 | CCN(CC)c1ccc(C=O)c(O)c1 |  | inactive
87 | N#C[C@@H]1C[C@@H]2C[C@@H]2N1C(=O)[C@@H](N)C12CC3CC(CC(O)(C3)C1)C2 |  | inactive
88 | COc1ccc(N)c(OC)c1 |  | inactive
89 | CCC1COC(=O)O1 (centres undefined) |  | inactive
90 | CC(C)c1cc2c(cc1S(=O)(=O)O)[C@@]1(C)CCC[C@@](C)(C(=O)O)[C@@H]1CC2 |  | inactive
91 | CC1(C)C2=CCCC(C)(C)[C@]23CC[C@H]1C3 |  | inactive
92 | O=Cc1cc2ccccc2o1 |  | inactive
93 | CC(CO)CO |  | inactive
94 | CC(C)=CCCC(C)CCOC(=O)C(C)C (centres undefined) |  | inactive
